Data reported in PubChem BioAssay AID1159580 (chemical genetic matrix, 2015).
About 2,000 (36%) of roughly 5,500 compounds were called active. Roughly 18% stayed inconclusive and do not appear here. Rule as the data show it: active = normalized growth mostly below about 0.91 (no sharp cut-off); inconclusive = no clear call, values can overlap the other calls; inactive = mostly above about 0.92. Some of the results follow.

Assay: chemical genetic growth profiling, strain panel (AID 1159580);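 also: tested at 20 µM; growth read once vehicle control cultures reached saturation at 30 °C; 1 = growth at the plate median or of vehicle wells; lower values mean less growth of the strain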
Settings: growth OD
[1] = S. cerevisiae deletion strains, locus YHR030C, strain SLT2, hits give low values
[2] = S. cerevisiae deletion strains, locus YJL095W, strain BCK1, hits give low values

Measured: normalized growth

C=Cc1c(C)c2cc3nc(c4c5[nH]c(cc6nc(cc1[nH]2)C(C)=C6CC)c(C)c5C(=O)[C@@H]4C(=O)OC)[C@@H](CCC(=O)OC/C=C(\C)CCCC(C)CCCC(C)CCCC(C)C)[C@@H]3C (some centres undefined)
inactive: [1] 0.987 | S. cerevisiae deletion strains, locus YHR079C, strain IRE1, hits give low values 0.972 | [2] 0.978 | S. cerevisiae deletion strains, locus YJR066W, strain TOR1, hits give low values 0.934 | S. cerevisiae deletion strains, locus YLR113W, strain HOG1, hits give low values 0.957 | S. cerevisiae deletion strains, locus YNL183C, strain NPR1, hits give low values 0.935 | S. cerevisiae deletion strains, locus YOR231W, strain MKK1, hits give low values 0.954 | S. cerevisiae deletion strains, locus YPL256C, strain CLN2, hits give low values 0.965

CCC(C)C(=O)O[C@H]1[C@H](O)C2C(CN3CC(C)CCC3[C@@]2(C)O)C2C[C@]34O[C@]5(O)C(OC(=O)C(C)(O)C(C)O)CC[C@@]3(C)C5C(OC(C)=O)[C@@H](OC(C)=O)C4[C@@]21O (some centres undefined)
inactive: S. cerevisiae deletion strains, locus YAL013W, strain DEP1, hits give low values 1.01 | S. cerevisiae deletion strains, locus YBR021W, strain FUR4, hits give low values 0.996 | S. cerevisiae deletion strains, locus YBR229C, strain ROT2, hits give low values 1 | S. cerevisiae deletion strains, locus YCL029C, strain bik1, hits give low values 1 | S. cerevisiae deletion strains, locus YDL035C, strain GPR1, hits give low values 1.02 | S. cerevisiae deletion strains, locus YDL074C, strain BRE1, hits give low values 1.01 | S. cerevisiae deletion strains, locus YDL101C, strain DUN1, hits give low values 1.01 | S. cerevisiae deletion strains, locus YDL134C, strain PPH21, hits give low values 1.01 | S. cerevisiae deletion strains, locus YDL185W, strain tfp1, hits give low values 0.999 | S. cerevisiae deletion strains, locus YDL192W, strain arf1, hits give low values 1 | S. cerevisiae deletion strains, locus YDR101C, strain arx1, hits give low values 0.986 | S. cerevisiae deletion strains, locus YDR150W, strain NUM1, hits give low values 1.01 | S. cerevisiae deletion strains, locus YDR162C, strain NBP2, hits give low values 1.01 | S. cerevisiae deletion strains, locus YDR318W, strain mcm21, hits give low values 0.998 | S. cerevisiae deletion strains, locus YDR388W, hits give low values 1 | S. cerevisiae deletion strains, locus YDR502C, strain sam2, hits give low values 0.996 | S. cerevisiae deletion strains, locus YEL061C, strain CIN8, hits give low values 1.01 | S. cerevisiae deletion strains, locus YER110C, hits give low values 0.994 | S. cerevisiae deletion strains, locus YER155C, strain BEM2, hits give low values 1 | S. cerevisiae deletion strains, locus YER167W, strain BCK2, hits give low values 1.07 | S. cerevisiae deletion strains, locus YGL078C, strain dbp3, hits give low values 1 | S. cerevisiae deletion strains, locus YGL086W, strain mad1, hits give low values 1 | S. cerevisiae deletion strains, locus YGL248W, strain PDE1, hits give low values 1.01 | S. cerevisiae deletion strains, locus YGR078C, strain PAC10, hits give low values 1.01 | S. cerevisiae deletion strains, locus YGR135W, strain pre9, hits give low values 0.997 | S. cerevisiae deletion strains, locus YGR229C, strain SMI1, hits give low values 1.03 | S. cerevisiae deletion strains, locus YGR252W, strain gcn5, hits give low values 1.01 | [1] 1 | S. cerevisiae deletion strains, locus YHR079C, strain IRE1 (second series), hits give low values 0.998 | S. cerevisiae deletion strains, locus YHR094C, strain hxt1, hits give low values 1 | S. cerevisiae deletion strains, locus YHR129C, strain ARP1, hits give low values 1 | S. cerevisiae deletion strains, locus YHR200W, strain rpn10, hits give low values 1 | S. cerevisiae deletion strains, locus YIL066C, strain RNR3, hits give low values 1.01 | S. cerevisiae deletion strains, locus YIL073C, strain SPO22, hits give low values 1.02 | S. cerevisiae deletion strains, locus YIL125W, strain kgd1, hits give low values 1.01 | S. cerevisiae deletion strains, locus YIR030C, strain dcg1, hits give low values 0.991 | [2] 0.994 | S. cerevisiae deletion strains, locus YJL134W, strain LCB3, hits give low values 1.01 | S. cerevisiae deletion strains, locus YJL168C, strain set2, hits give low values 1 | S. cerevisiae deletion strains, locus YJL187C, strain SWE1 (second series), hits give low values 1.01 | S. cerevisiae deletion strains, locus YJR043C, strain POL32, hits give low values 0.984 | S. cerevisiae deletion strains, locus YJR075W, strain HOC1, hits give low values 1.01 | S. cerevisiae deletion strains, locus YKL009W, strain mrt4, hits give low values 1 | S. cerevisiae deletion strains, locus YKL068W, hits give low values 1.01 | S. cerevisiae deletion strains, locus YKL085W, strain MDH1 (second series), hits give low values 1 | S. cerevisiae deletion strains, locus YKL085W, strain MDH1, hits give low values 1 | S. cerevisiae deletion strains, locus YKL190W, strain CNB1, hits give low values 1.01 | S. cerevisiae deletion strains, locus YKR001C, strain vps1, hits give low values 0.98 | S. cerevisiae deletion strains, locus YLR039C, strain RIC1, hits give low values 1 | S. cerevisiae deletion strains, locus YLR058C, strain SHM2, hits give low values 1.01 | S. cerevisiae deletion strains, locus YLR102C, strain apc9, hits give low values 1 | S. cerevisiae deletion strains, locus YLR262C, strain YPT6, hits give low values 0.996 | S. cerevisiae deletion strains, locus YLR268W, strain sec22, hits give low values 0.981 | S. cerevisiae deletion strains, locus YLR330W, strain CHS5, hits give low values 1.02 | S. cerevisiae deletion strains, locus YLR342W, strain FKS1 (second series), hits give low values 1 | S. cerevisiae deletion strains, locus YLR371W, strain rom2, hits give low values 1 | S. cerevisiae deletion strains, locus YLR418C, strain cdc73, hits give low values 1 | S. cerevisiae deletion strains, locus YML016C, strain PPZ1, hits give low values 1 | S. cerevisiae deletion strains, locus YML032C, strain rad52, hits give low values 0.991 | S. cerevisiae deletion strains, locus YML124C, strain tub3, hits give low values 0.996 | S. cerevisiae deletion strains, locus YMR078C, strain ctf18, hits give low values 1.01 | S. cerevisiae deletion strains, locus YMR223W, strain ubp8, hits give low values 0.999 | S. cerevisiae deletion strains, locus YMR263W, strain SAP30, hits give low values 1 | S. cerevisiae deletion strains, locus YMR307W, strain GAS1, hits give low values 0.987 | S. cerevisiae deletion strains, locus YNL067W, strain RPL9B, hits give low values 1 | S. cerevisiae deletion strains, locus YNL128W, strain TEP1, hits give low values 1.02 | S. cerevisiae deletion strains, locus YNL153C, strain GIM3, hits give low values 0.996 | S. cerevisiae deletion strains, locus YNL233W, strain BNI4, hits give low values 1.01 | S. cerevisiae deletion strains, locus YNL250W, strain rad50, hits give low values 0.99 | S. cerevisiae deletion strains, locus YNL271C, strain bni1, hits give low values 0.992 | S. cerevisiae deletion strains, locus YNL298W, strain CLA4, hits give low values 0.986 | S. cerevisiae deletion strains, locus YNL307C, strain MCK1, hits give low values 1.01 | S. cerevisiae deletion strains, locus YNL322C, strain KRE1, hits give low values 1.01 | S. cerevisiae deletion strains, locus YNR052C, strain pop2, hits give low values 1 | S. cerevisiae deletion strains, locus YOL006C, strain TOP1, hits give low values 1.02 | S. cerevisiae deletion strains, locus YOL012C, strain htz1 0.933 | S. cerevisiae deletion strains, locus YOL147C, strain pex11, hits give low values 0.996 | S. cerevisiae deletion strains, locus YOR061W, strain CKA2, hits give low values 1.01 | S. cerevisiae deletion strains, locus YOR069W, strain VPS5, hits give low values 1.01 | S. cerevisiae deletion strains, locus YOR136W, strain idh2, hits give low values 1 | S. cerevisiae deletion strains, locus YOR144C, strain elg1, hits give low values 0.996 | S. cerevisiae deletion strains, locus YOR184W, strain ser1, hits give low values 1.02 | S. cerevisiae deletion strains, locus YOR316C, strain cot1, hits give low values 1 | S. cerevisiae deletion strains, locus YPL055C, strain LGE1, hits give low values 1.03 | S. cerevisiae deletion strains, locus YPL241C, strain CIN2, hits give low values 1.01 | S. cerevisiae deletion strains, locus YPR119W, strain clb2, hits give low values 1 | S. cerevisiae deletion strains, locus YPR141C, strain kar3, hits give low values 0.996 | S. cerevisiae deletion strains, locus YPR163C, strain tif3, hits give low values 0.996 | S. cerevisiae deletion strains, locus YPR167C, strain met16, hits give low values 1.01 | S. cerevisiae deletion strains, strain wtn01, hits give low values 0.997 | S. cerevisiae strains, strain wild type, hits give low values 1.01
